This is part of a sample that, as a whole, favours compounds with a hit. Of some 83,000 tested, about 20% had one in any assay.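 Activity criterion: percent growth below 10, measured after cells in 96-well plates were exposed to a single compound concentration for 48 hours.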 Activity calls are given as the source filed them.
How the values were obtained:
Experiment in all cases: NCI-60 one-dose screen, 48 h (100 = growth as untreated, 0 = no growth, -100 = all killed)
Conditions in all cases: 10 µM unless noted
HCT-15 colon = tested on: HCT-15 colon
HT29 colon = tested on: HT29 colon
SNB-75 CNS = tested on: SNB-75 CNS
SNB-19 CNS = tested on: SNB-19 CNS
U251 CNS = tested on: U251 CNS
PC-3 prostate = tested on: PC-3 prostate
SK-MEL-5 melanoma = tested on: SK-MEL-5 melanoma
UACC-62 melanoma = tested on: UACC-62 melanoma
LOX IMVI melanoma = tested on: LOX IMVI melanoma
SK-MEL-28 melanoma = tested on: SK-MEL-28 melanoma
SK-MEL-2 melanoma = tested on: SK-MEL-2 melanoma
EKVX NSCLC = tested on: EKVX NSCLC
SN12C renal = tested on: SN12C renal
UO-31 renal = tested on: UO-31 renal
TK-10 renal = tested on: TK-10 renal
ACHN renal = tested on: ACHN renal
CAKI-1 renal = tested on: CAKI-1 renal
A498 renal = tested on: A498 renal
CCRF-CEM leukemia = tested on: CCRF-CEM leukemia

Measured: growth

O=C(NNc1nc2c(F)cccc2n2cccc12)c1cnccn1
inactive: HCT-15 colon 26.3% | HT29 colon 24.3% | SNB-75 CNS 74.3% | SNB-19 CNS 23.9% | U251 CNS 18.7% | PC-3 prostate 36.2% | UACC-62 melanoma 16.5% | SK-MEL-2 melanoma 48.7% | EKVX NSCLC 18.5% | SN12C renal 34.3% | TK-10 renal 48.9% | CAKI-1 renal 17.6% | A498 renal 54.3% | CCRF-CEM leukemia 10.8%
active: SK-MEL-5 melanoma 5.96% | LOX IMVI melanoma -32.6% | SK-MEL-28 melanoma 8.95% | UO-31 renal 8.05% | ACHN renal 4.68%

N#CC1=C(N)Oc2c(cnn2-c2ccc([N+](=O)[O-])cc2[N+](=O)[O-])C1c1ccccc1 (stereo not given)
inactive: HCT-15 colon 93.2% | HT29 colon 110% | SNB-75 CNS 86.5% | SNB-19 CNS 104% | U251 CNS 102% | PC-3 prostate 105% | SK-MEL-5 melanoma 97.1% | UACC-62 melanoma 93% | LOX IMVI melanoma 102% | SK-MEL-28 melanoma 106% | SK-MEL-2 melanoma 110% | EKVX NSCLC 90.6% | SN12C renal 101% | UO-31 renal 79.9% | TK-10 renal 99.4% | ACHN renal 103% | CAKI-1 renal 90.6% | A498 renal 50.7% | CCRF-CEM leukemia 79.7%

COc1ccc(C(=O)CC#N)cc1
inactive: HCT-15 colon 112% | HT29 colon 126% | SNB-75 CNS 95.5% | SNB-19 CNS 103% | U251 CNS 100% | PC-3 prostate 105% | SK-MEL-5 melanoma 97.9% | UACC-62 melanoma 105% | LOX IMVI melanoma 94.7% | SK-MEL-28 melanoma 114% | SK-MEL-2 melanoma 134% | EKVX NSCLC 126% | SN12C renal 94.1% | UO-31 renal 105% | TK-10 renal 137% | ACHN renal 108% | CAKI-1 renal 127% | A498 renal 109%

C[C@H]1[C@H]2[C@H]3CC[C@@H]4[C@@]5(C)CC[C@H](O)C(C)(C)[C@@H]5CC[C@@]4(C)[C@]3(C)CC[C@]23CO[C@]1(C)[C@@H](C(=O)/C=C\c1ccco1)C3
inactive: HCT-15 colon 106% | HT29 colon 98.1% | SNB-75 CNS 78.4% | SNB-19 CNS 75.3% | U251 CNS 69.4% | PC-3 prostate 92.7% | LOX IMVI melanoma 89% | SK-MEL-28 melanoma 36.7% | EKVX NSCLC 105% | SN12C renal 101% | UO-31 renal 77% | TK-10 renal 97.4% | ACHN renal 44.3% | CAKI-1 renal 55.8% | A498 renal 96.2% | CCRF-CEM leukemia 101%
active: SK-MEL-5 melanoma 8.55% | UACC-62 melanoma 7.16% | SK-MEL-2 melanoma 9.51%

COc1cc(C2C3=C(COC3=O)N(CCO)c3cc4c(cc32)OCO4)cc(OC)c1OC (stereo not given)
active: HT29 colon 0.994% | SNB-19 CNS -2.19% | U251 CNS 2.92% | SK-MEL-5 melanoma -42.2% | A498 renal -19.6%
inactive: HCT-15 colon 18.1% | SNB-75 CNS 51% | PC-3 prostate 19.6% | UACC-62 melanoma 22.2% | LOX IMVI melanoma 26.1% | SK-MEL-28 melanoma 44.7% | SK-MEL-2 melanoma 24.7% | EKVX NSCLC 35.2% | SN12C renal 16.8% | UO-31 renal 45.8% | TK-10 renal 54.4% | ACHN renal 40.1% | CAKI-1 renal 50.6%

Cc1c(C)c([N+](=O)[O-])c(C)c([N+](=O)[O-])c1C
inactive: HCT-15 colon 108% | HT29 colon 93.5% | SNB-75 CNS 104% | SNB-19 CNS 97.1% | U251 CNS 100% | PC-3 prostate 98.7% | SK-MEL-5 melanoma 101% | UACC-62 melanoma 102% | LOX IMVI melanoma 99.6% | SK-MEL-28 melanoma 104% | SK-MEL-2 melanoma 102% | EKVX NSCLC 103% | SN12C renal 102% | UO-31 renal 105% | TK-10 renal 102% | ACHN renal 118% | CAKI-1 renal 99.3% | A498 renal 94.3%

COc1ccc(-c2nc(S(=O)(=O)c3ccccc3)c(S(=O)CC(=O)N3CCC(C)CC3)o2)cc1 (stereo not given)
inactive: HT29 colon 11% | SNB-75 CNS 72% | SNB-19 CNS 57.6% | U251 CNS 66.2% | PC-3 prostate 40.9% | SK-MEL-5 melanoma 72.8% | UACC-62 melanoma 17.9% | SK-MEL-28 melanoma 19.2% | SK-MEL-2 melanoma 67.9% | EKVX NSCLC 65.7% | TK-10 renal 33.1% | CAKI-1 renal 34.5% | A498 renal 83.8%
active: HCT-15 colon -48.5% | LOX IMVI melanoma -4.12% | SN12C renal -33.3% | UO-31 renal -65.9% | ACHN renal -29.8% | CCRF-CEM leukemia 1.85%

COc1cc(NC(=O)CSc2nc3ccc(C)cc3c(=O)n2Cc2ccccc2)cc(OC)c1OC
active: SNB-75 CNS -5.79%
inactive: HCT-15 colon 84.4% | HT29 colon 70.6% | SNB-19 CNS 89.8% | U251 CNS 57.6% | PC-3 prostate 74.1% | SK-MEL-5 melanoma 39.3% | UACC-62 melanoma 53.2% | LOX IMVI melanoma 61.7% | SK-MEL-28 melanoma 75.1% | SK-MEL-2 melanoma 57.2% | EKVX NSCLC 84.9% | SN12C renal 83.5% | UO-31 renal 71.4% | TK-10 renal 55.4% | ACHN renal 38% | CAKI-1 renal 82.4% | A498 renal 14.1% | CCRF-CEM leukemia 94.1%

CN(CCN(C)c1ccc(C(=N)N)cc1)c1ccc(C(=N)N)cc1
active: CCRF-CEM leukemia -72%
inactive: HCT-15 colon 102% | HT29 colon 108% | SNB-75 CNS 99.6% | SNB-19 CNS 121% | U251 CNS 95.4% | PC-3 prostate 81.3% | SK-MEL-5 melanoma 92% | UACC-62 melanoma 78.7% | LOX IMVI melanoma 99.9% | SK-MEL-28 melanoma 108% | SK-MEL-2 melanoma 94.4% | EKVX NSCLC 94.4% | SN12C renal 74.3% | UO-31 renal 79.8% | TK-10 renal 115% | ACHN renal 105% | CAKI-1 renal 68.6% | A498 renal 71.4%

O=C1c2ccccc2CCC12OC2c1cn(-c2ccccc2)nc1-c1ccc(Cl)cc1 (stereo not given)
inactive: HCT-15 colon 41.4% | HT29 colon 102% | SNB-75 CNS 90.9% | SNB-19 CNS 91.9% | U251 CNS 64.8% | PC-3 prostate 83.6% | SK-MEL-5 melanoma 83.1% | UACC-62 melanoma 63.8% | LOX IMVI melanoma 81.6% | SK-MEL-28 melanoma 100% | SK-MEL-2 melanoma 112% | EKVX NSCLC 96.7% | SN12C renal 101% | UO-31 renal 88.6% | TK-10 renal 113% | ACHN renal 98.8% | CAKI-1 renal 74.3% | A498 renal 91.9% | CCRF-CEM leukemia 86.3%

Cc1nc2sccn2c1-c1cn2ccsc2n1
inactive: HCT-15 colon 70.3% | HT29 colon 99.3% | SNB-75 CNS 84.8% | SNB-19 CNS 93.1% | U251 CNS 90.8% | PC-3 prostate 94.6% | SK-MEL-5 melanoma 65.6% | UACC-62 melanoma 83.4% | LOX IMVI melanoma 98.4% | SK-MEL-28 melanoma 104% | SK-MEL-2 melanoma 98% | EKVX NSCLC 80.5% | SN12C renal 93.6% | UO-31 renal 89.7% | TK-10 renal 103% | ACHN renal 99.3% | CAKI-1 renal 53.1% | A498 renal 82.7% | CCRF-CEM leukemia 96.3%

N#CC1=C(N)Oc2c(ccc3ccccc23)C1c1ccccc1Cl (stereo not given)
inactive: HCT-15 colon 10.7% | HT29 colon 70% | SNB-75 CNS 13.3% | SNB-19 CNS 32.9% | U251 CNS 12.4% | PC-3 prostate 20% | UACC-62 melanoma 26.6% | LOX IMVI melanoma 27.3% | SK-MEL-28 melanoma 50.5% | SK-MEL-2 melanoma 55.9% | EKVX NSCLC 65.3% | SN12C renal 22.2% | UO-31 renal 43.2% | ACHN renal 34% | CAKI-1 renal 27.4% | CCRF-CEM leukemia 29.6%
active: SK-MEL-5 melanoma 9.89% | TK-10 renal 6.11% | A498 renal -10.3%

COc1ccc(-c2cnc3c(-c4cccc5ncccc45)cnn3c2)cc1
inactive: HCT-15 colon 71.6% | HT29 colon 43.5% | U251 CNS 16.3% | PC-3 prostate 50.6% | SK-MEL-5 melanoma 22.3% | UACC-62 melanoma 54.2% | LOX IMVI melanoma 72.4% | SK-MEL-28 melanoma 58.1% | SK-MEL-2 melanoma 76.1% | EKVX NSCLC 80% | SN12C renal 37.8% | UO-31 renal 55.4% | TK-10 renal 61.7% | CAKI-1 renal 32.2% | A498 renal 16.1% | CCRF-CEM leukemia 98.4%
active: SNB-75 CNS -13.1% | SNB-19 CNS 5.29% | ACHN renal 7.66%

CCNc1nc2cc(Nc3ccnc4cc(Cl)ccc34)ccc2o1
inactive: HCT-15 colon 40.9% | HT29 colon 31.5% | SNB-75 CNS 83.7% | SNB-19 CNS 84.4% | U251 CNS 74.4% | PC-3 prostate 64.3% | SK-MEL-5 melanoma 48.2% | UACC-62 melanoma 70.9% | LOX IMVI melanoma 58.5% | SK-MEL-28 melanoma 80.7% | SK-MEL-2 melanoma 81.2% | EKVX NSCLC 86% | SN12C renal 79.3% | UO-31 renal 70.2% | TK-10 renal 81.9% | ACHN renal 88.2% | CAKI-1 renal 71.9% | A498 renal 47% | CCRF-CEM leukemia 76.8%

Cc1cccc(C)c1N=c1oc2ccc(Cl)cc2nc1-c1ccccc1O
inactive: HCT-15 colon 89.4% | HT29 colon 80.5% | SNB-75 CNS 87.3% | SNB-19 CNS 109% | U251 CNS 94.4% | PC-3 prostate 88.6% | SK-MEL-5 melanoma 91.3% | UACC-62 melanoma 81.3% | LOX IMVI melanoma 87.9% | SK-MEL-28 melanoma 93.4% | SK-MEL-2 melanoma 85.7% | EKVX NSCLC 78.8% | SN12C renal 86.9% | UO-31 renal 76.8% | TK-10 renal 101% | ACHN renal 90.7% | CAKI-1 renal 90.4% | A498 renal 95.3%

Cc1nn(-c2ccccc2)c(Cl)c1/C=N\N=c1/sc2ccccc2n1C
inactive: HCT-15 colon 103% | HT29 colon 93.3% | SNB-75 CNS 107% | SNB-19 CNS 98.6% | U251 CNS 103% | PC-3 prostate 89.5% | SK-MEL-5 melanoma 104% | UACC-62 melanoma 87.1% | LOX IMVI melanoma 117% | SK-MEL-28 melanoma 103% | SK-MEL-2 melanoma 114% | EKVX NSCLC 110% | SN12C renal 86.8% | UO-31 renal 93% | TK-10 renal 99.1% | ACHN renal 107% | CAKI-1 renal 101% | A498 renal 83.1% | CCRF-CEM leukemia 92.7%

Source: PubChem BioAssay (NCI)
